Measured values: PubChem BioAssay (Tox21)
Inconclusive results are not listed. Calls of active or inactive are those of the source. Unless noted, calls come from the whole dose curve; as a rule, active = well fitted curve in the direction sought with a large enough effect in the repeat runs; inconclusive = weak or mixed curves; inactive = no such curve, though single readings can be large; an effect the other way counts as inactive or inconclusive.

Tests used:
[1] = qHTS assay to identify small molecule agonists of the sonic hedgehog signaling (Shh) pathway (AID 1259368; calls by dose curve;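 note: NIH/3T3-derived 3T3Gli1-Luc cells carrying a stable Gli1-driven firefly luciferase reporter; series mostly up to about 92 µM; nearly all actives have a fitted effect of over 15% in size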)
How it was run: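 Luminescent signal was taken as a measure of Gli1-controlled luciferase expression in stably transfected NIH/3T3-derived cells that had been treated for 24 hr with compounds delivered in DMSO.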

[2] = target: Estrogen receptor beta (Homo sapiens) (UniProt Q92731); test: qHTS assay to identify small molecule agonists of the estrogen receptor beta (ER-beta) signaling pathway (AID 1259377; active = well fitted activation curve with a large enough effect in the signal ratio in the repeat runs, not every such curve was filed as active; the % refers to the signal ratio)
Sequence of Estrogen receptor beta (Homo sapiens) (Q92731 whole entry, looked up): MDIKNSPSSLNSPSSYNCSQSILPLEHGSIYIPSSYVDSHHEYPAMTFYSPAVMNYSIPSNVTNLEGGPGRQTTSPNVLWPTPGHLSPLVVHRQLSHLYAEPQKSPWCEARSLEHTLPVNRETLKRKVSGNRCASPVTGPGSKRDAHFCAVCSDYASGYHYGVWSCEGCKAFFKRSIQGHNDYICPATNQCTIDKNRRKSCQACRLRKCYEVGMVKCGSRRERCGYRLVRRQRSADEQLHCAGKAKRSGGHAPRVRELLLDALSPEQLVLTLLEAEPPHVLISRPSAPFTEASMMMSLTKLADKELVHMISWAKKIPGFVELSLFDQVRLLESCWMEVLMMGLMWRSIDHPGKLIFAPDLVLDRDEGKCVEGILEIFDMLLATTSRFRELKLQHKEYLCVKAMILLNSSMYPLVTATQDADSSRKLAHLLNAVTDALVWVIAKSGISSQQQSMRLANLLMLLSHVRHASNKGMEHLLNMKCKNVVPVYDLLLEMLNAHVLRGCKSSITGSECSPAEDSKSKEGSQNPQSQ
How it was run: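 Beta-lactamase reporter readout: fluorescence of LiveBLAzer B/G FRET substrate after 2 h at room temperature, following 16 h compound treatment of ER-beta-UAS-bla HEK293T cells at 37C in 2% charcoal-stripped FBS medium.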

[3] = target: Estrogen receptor beta (Homo sapiens) (UniProt Q92731); test: qHTS assay to identify small molecule antagonists of the estrogen receptor beta (ER-beta) signaling pathway (AID 1259378; active = well fitted inhibition curve with a large enough effect in the signal ratio in the repeat runs, not every such curve was filed as active; the % refers to the signal ratio)
How it was run: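 ER-beta-UAS-bla HEK293T (GripTite) cells in 2% charcoal-stripped FBS medium were preincubated 6 hr at 37C, dosed with compound, then stimulated with 1 nM E2 (final) for 16 hr; beta-lactamase reporter read by B/G FRET fluorescence after 2 hr substrate loading.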

[4] = qHTS assay to identify small molecule agonists of the androgen receptor (AR) signaling pathway in the presence of an antagonist - cell viability counter screen (AID 1259379);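 note: MDA-kb2 human breast cancer cells carrying an MMTV luciferase reporter; series mostly up to about 92 µM; nearly all actives have a fitted effect of over 25% in size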
How it was run: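 In MDA-kb2 cells (human breast carcinoma, MMTV-luciferase), compounds at 15 concentrations plus 3.0uM nilutamide; 16 hr, 37C, 0% CO2; CellTiter-Fluor fluorescence read for viability.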

[5] = qHTS assay to identify small molecule agonists of the estrogen receptor beta (ER-beta) signaling pathway - cell viability counter screen (AID 1259380); note: nearly all actives have a fitted effect of over 30% in size
How it was run: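 Viability of ER-beta-UAS-bla HEK293T cells was determined by CellTiter-Glo luminescence following 16 hr treatment with test compounds at 37C.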

[6] = target: Androgen receptor (Homo sapiens) (UniProt P10275); test: qHTS assay to identify small molecule agonists of the androgen receptor (AR) signaling pathway in the presence of an antagonist (AID 1259381; calls by dose curve; note: nearly all actives have a fitted effect of over 15% in size)
Sequence of Androgen receptor (Homo sapiens) (P10275 whole entry, looked up): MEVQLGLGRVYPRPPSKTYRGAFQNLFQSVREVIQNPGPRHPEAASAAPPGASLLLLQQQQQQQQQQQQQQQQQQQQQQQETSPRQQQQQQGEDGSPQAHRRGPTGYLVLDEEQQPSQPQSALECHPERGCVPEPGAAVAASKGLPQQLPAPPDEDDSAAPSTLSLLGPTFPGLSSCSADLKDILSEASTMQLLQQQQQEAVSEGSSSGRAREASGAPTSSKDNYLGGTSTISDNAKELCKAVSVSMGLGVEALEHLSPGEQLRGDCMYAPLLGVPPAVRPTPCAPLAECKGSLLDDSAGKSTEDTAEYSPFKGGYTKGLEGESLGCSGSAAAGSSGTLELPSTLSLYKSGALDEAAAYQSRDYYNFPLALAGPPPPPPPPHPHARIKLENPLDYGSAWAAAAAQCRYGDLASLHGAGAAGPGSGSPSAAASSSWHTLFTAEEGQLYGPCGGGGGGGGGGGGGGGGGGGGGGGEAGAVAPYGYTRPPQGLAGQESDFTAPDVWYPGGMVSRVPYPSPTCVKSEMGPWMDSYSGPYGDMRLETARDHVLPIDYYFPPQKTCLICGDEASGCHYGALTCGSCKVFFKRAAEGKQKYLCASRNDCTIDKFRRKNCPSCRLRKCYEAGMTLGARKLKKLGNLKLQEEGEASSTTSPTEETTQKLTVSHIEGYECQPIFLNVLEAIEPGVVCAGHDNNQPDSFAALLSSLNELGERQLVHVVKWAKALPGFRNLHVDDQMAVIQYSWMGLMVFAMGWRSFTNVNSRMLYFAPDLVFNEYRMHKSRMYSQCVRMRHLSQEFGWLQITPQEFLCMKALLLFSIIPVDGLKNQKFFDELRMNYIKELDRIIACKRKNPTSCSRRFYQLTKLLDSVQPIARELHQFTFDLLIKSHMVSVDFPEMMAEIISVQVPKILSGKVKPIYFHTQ
How it was run: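 Here, 15-concentration compound series were pin-transferred onto MDA-kb2 MMTV-luciferase cells already dosed with nilutamide (3.0uM final). After 16hr at 37C, ONE-Glo was added and luminescence read 30min later at room temperature.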

[7] = qHTS assay to identify small molecule antagonists of the estrogen receptor beta (ER-beta) signaling pathway - cell viability counter screen (AID 1259382); note: series mostly up to about 92 µM; nearly all actives have a fitted effect of over 55% in size
How it was run: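 Tox21 10K library tested in qHTS format on ER-beta-bla HEK293T cells stimulated with 1nM E2; 16 hr treatment at 37C. Same-well CellTiter-Glo luminescence served as the cell viability measure.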

[8] = target: Estrogen receptor (Homo sapiens) (UniProt P03372); test: qHTS assay to identify small molecule agonists of the estrogen receptor alpha (ER-alpha) signaling pathway in the presence of an antagonist (AID 1259383; calls by dose curve; note: top concentration of the series differs between compounds; nearly all actives have a fitted effect of over 15% in size)
Sequence of Estrogen receptor (Homo sapiens) (P03372 whole entry, looked up): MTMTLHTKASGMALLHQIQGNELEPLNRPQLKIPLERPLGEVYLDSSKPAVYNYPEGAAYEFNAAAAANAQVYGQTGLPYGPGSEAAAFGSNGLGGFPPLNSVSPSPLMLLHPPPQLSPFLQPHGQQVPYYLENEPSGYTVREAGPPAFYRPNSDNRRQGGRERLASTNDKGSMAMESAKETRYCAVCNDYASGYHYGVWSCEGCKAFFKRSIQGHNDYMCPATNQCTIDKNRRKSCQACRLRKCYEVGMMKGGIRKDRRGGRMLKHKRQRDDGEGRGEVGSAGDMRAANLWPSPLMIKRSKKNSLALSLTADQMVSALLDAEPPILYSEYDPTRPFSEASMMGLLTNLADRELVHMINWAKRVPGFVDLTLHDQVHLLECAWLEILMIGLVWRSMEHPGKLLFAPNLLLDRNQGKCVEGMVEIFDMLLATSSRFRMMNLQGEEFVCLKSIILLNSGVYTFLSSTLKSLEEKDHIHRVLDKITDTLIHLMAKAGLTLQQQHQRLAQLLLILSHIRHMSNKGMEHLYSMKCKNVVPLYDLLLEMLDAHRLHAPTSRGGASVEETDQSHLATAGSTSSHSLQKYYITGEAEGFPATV
How it was run: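 In VM7Luc4E2 cells, 4,000 per well, compounds at 15 concentrations were co-incubated 22hr at 37C with 10.0nM final ICI-182,780. Luminescence from the stably transfected 4×ERE-luciferase reporter was recorded 30min after ONE-Glo addition.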

[9] = qHTS assay to identify small molecule agonists or antagonists of the thyroid stimulating hormone receptor (TSHR) signaling pathway - wild type cell line counter screen (AID 1259384; calls by dose curve)
How it was run: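 Wild-type HEK293 cells were plated 18 h at 37 C/5% CO2, pin-dosed with compound plus Ro20-1724 medium, held 30 min at room temperature, then given cAMP-d2 and anti-cAMP-cryptate; fluorescence was read after 1 h. Fifteen concentrations, triplicate.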

[10] = target: Thyrotropin receptor (Homo sapiens) (UniProt P16473); test: qHTS assay to identify small molecule antagonists of the thyroid stimulating hormone receptor (TSHR) signaling pathway (AID 1259385; calls by dose curve; note: nearly all actives have a fitted effect of over 20% in size)
Sequence of Thyrotropin receptor (Homo sapiens) (P16473 whole entry, looked up): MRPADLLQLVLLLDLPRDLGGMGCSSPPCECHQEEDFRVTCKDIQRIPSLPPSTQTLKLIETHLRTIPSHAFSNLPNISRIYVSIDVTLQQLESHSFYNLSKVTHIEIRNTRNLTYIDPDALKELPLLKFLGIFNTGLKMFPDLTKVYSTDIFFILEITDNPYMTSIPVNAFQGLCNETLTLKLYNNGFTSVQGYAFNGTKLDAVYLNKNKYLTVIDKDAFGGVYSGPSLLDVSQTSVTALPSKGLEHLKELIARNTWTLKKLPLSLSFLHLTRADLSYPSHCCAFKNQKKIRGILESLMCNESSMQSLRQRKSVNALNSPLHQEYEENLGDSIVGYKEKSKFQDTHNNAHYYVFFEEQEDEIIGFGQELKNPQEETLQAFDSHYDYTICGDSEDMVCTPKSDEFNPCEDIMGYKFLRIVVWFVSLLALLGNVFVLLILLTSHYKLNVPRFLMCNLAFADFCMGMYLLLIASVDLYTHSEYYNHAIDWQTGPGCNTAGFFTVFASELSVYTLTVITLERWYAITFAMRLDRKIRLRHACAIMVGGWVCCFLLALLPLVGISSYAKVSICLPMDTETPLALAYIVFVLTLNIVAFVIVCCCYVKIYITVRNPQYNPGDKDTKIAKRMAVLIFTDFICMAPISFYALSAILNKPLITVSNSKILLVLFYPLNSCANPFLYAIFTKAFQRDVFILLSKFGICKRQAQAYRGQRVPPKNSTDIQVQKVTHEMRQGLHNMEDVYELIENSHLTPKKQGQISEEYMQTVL
How it was run: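 TSHR-HEK293 cells were plated and held 18 h at 37C/5% CO2, then given compound plus Ro20-1724 and stimulated with TSH at 1.5 ng/mL final. After 30 min at room temperature, cAMP was detected with cAMP-d2/anti-cAMP-cryptate (1 h) by fluorescence.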

[11] = qHTS assay to identify small molecule agonists of the estrogen receptor alpha (ER-alpha) signaling pathway in the presence of an antagonist - cell viability counter screen (AID 1259386);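 note: series mostly up to about 92 µM; cells exposed to compounds for 22 h at 37 °C before the viability read; nearly all actives have a fitted effect of over 30% in size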
How it was run: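 Fluorescent CellTiter-Fluor viability signal from VM7Luc4E2 cells, with the reagent added during the final hour of a 22hr compound exposure at 37C in the presence of 10.0nM ICI-182,780.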

[12] = target: Progesterone receptor (Homo sapiens) (UniProt P06401); test: qHTS assay to identify small molecule agonists of the progesterone receptor (PR) signaling pathway (AID 1346784; calls by dose curve; note: nearly all actives have a fitted effect of over 30% in size)
Sequence of Progesterone receptor (Homo sapiens) (P06401 whole entry, looked up): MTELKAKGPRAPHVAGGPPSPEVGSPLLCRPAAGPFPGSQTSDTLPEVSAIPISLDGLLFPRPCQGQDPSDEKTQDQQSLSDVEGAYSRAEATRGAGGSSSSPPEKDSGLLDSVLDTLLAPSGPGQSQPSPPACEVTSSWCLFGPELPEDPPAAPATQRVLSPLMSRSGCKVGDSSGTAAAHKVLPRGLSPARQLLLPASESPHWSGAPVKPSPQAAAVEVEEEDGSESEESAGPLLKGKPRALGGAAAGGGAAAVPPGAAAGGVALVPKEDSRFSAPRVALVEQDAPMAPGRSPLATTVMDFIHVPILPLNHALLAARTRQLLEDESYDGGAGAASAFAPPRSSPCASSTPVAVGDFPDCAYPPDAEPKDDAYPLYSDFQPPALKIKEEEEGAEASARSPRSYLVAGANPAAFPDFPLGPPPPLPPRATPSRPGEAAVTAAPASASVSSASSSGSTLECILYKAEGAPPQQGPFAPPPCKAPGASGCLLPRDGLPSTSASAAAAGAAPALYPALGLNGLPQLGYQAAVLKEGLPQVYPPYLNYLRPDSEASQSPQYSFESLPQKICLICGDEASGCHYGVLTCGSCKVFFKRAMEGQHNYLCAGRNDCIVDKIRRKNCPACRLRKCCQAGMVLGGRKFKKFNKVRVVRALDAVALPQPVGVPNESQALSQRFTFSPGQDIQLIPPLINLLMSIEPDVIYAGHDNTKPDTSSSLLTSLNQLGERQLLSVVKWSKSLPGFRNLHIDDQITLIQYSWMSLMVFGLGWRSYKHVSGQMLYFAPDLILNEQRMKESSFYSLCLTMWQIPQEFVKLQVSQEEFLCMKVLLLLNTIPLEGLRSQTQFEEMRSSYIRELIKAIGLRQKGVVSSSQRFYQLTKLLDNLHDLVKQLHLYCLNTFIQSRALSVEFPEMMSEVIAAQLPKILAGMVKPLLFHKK
How it was run: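 HEK 293T PR-UAS-bla reporter cells, 2% charcoal-stripped FBS; 6 hr settle at 37C/5% CO2, compound (DMSO) 16 hr, LiveBLAzer B/G FRET substrate 2 hr RT, fluorescence intensity read.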

[13] = qHTS assay to identify small molecule antagonists of the progesterone receptor (PR) signaling pathway - cell viability counter screen (AID 1346798); note: series mostly up to about 92 µM; nearly all actives have a fitted effect of over 50% in size
How it was run: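 Luminescence readout (CellTiter-Glo, 30 min, RT) of viability in PR-UAS-bla HEK293T cells exposed to compound and R5020 agonist for 16 hr at 37C, 5% CO2; run in the same wells as the beta-lactamase reporter read.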

[14] = qHTS assay to identify small molecule agonists of the progesterone receptor (PR) signaling pathway - cell viability counter screen (AID 1346799; calls by dose curve; note: nearly all actives have a fitted effect of over 45% in size)
How it was run: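 HEK293T PR-UAS-bla, 3,000 cells/well, 2% charcoal-stripped FBS; 6 h settle, compound 16 h at 37C/5% CO2; LiveBLAzer 2 h RT, then CellTiter-Glo 30 min RT, luminescence read.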

[15] = qHTS assay to identify small molecule antagonists of the TGF-beta/Smad signaling pathway - cell viability counter screen (AID 1346824); note: nearly all actives have a fitted effect of over 50% in size
How it was run: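 SBE-bla HEK 293T cells were plated overnight at 37 C, then given compounds in DMSO plus TGF-beta1 (added as 0.25 ng/mL solution) for 5 hr. After the bla read, CellTiter-Glo was added to the same wells and luminescence read after 30 min at room temperature.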

[16] = qHTS assay to identify small molecule agonists of the TGF-beta/Smad signaling pathway - cell viability counter screen (AID 1346829); note: top concentration of the series differs between compounds; nearly all actives have a fitted effect of over 45% in size
How it was run: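 Same-well cytotoxicity: CellTiter-Glo added after the 2 hr room-temperature beta-lactamase substrate step, luminescence measured 30 min later; cells had 5 hr of compound at 37 C.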

[17] = qHTS assay to identify small molecule agonists of the TGF-beta/Smad signaling pathway (AID 1346859; active = well fitted activation curve with a large enough effect in the signal ratio in the repeat runs, not every such curve was filed as active; the % refers to the signal ratio; note: series mostly up to about 77 µM)
How it was run: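 Read-out: fluorescence at 460 and 530 nm (405 nm excitation) after a 2 hr room-temperature incubation with beta-lactamase FRET substrate. SBE-bla HEK 293T cells had been treated with test compounds for 5 hr at 37 C.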

[18] = target: Thyrotropin-releasing hormone receptor (Homo sapiens) (UniProt P34981); test: qHTS assay to identify small molecule antagonists of the thyrotropin-releasing hormone receptor (TRHR) signaling pathway (AID 1346877; active = well fitted inhibition curve with a large enough effect in the repeat runs, not every such curve was filed as active; note: series mostly up to about 51 µM)
Sequence of Thyrotropin-releasing hormone receptor (Homo sapiens) (P34981 whole entry, looked up): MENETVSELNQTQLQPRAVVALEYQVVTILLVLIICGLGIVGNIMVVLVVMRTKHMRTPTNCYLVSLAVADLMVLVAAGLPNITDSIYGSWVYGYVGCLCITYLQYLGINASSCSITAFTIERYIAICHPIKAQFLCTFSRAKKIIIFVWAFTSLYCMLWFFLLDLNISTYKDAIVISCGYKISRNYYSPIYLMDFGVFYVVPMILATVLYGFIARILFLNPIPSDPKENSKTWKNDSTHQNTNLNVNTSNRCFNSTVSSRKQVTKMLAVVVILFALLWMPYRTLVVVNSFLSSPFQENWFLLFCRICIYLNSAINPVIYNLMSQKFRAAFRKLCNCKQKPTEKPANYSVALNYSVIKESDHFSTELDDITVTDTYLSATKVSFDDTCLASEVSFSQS
How it was run: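 In this cell-based calcium flux format, HEK293 cells expressing TRHR received test compound for 5 min before the agonist TRH (1 nM final). Dye loading lasted 2 h at 37 °C.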

[19] = target: Progesterone receptor (Homo sapiens) (UniProt P06401); test: qHTS assay to identify small molecule antagonists of the progesterone receptor (PR) signaling pathway (AID 1346795; active = well fitted inhibition curve with a large enough effect in the signal ratio in the repeat runs, not every such curve was filed as active; the % refers to the signal ratio)
How it was run: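 Beta-lactamase reporter, HEK293T PR-UAS-bla line; 2% charcoal-stripped FBS; 6 hr pre-incubation, 37C/5% CO2. Compound + R5020 1 nM final, 16 hr. LiveBLAzer B/G FRET substrate, 2 hr RT; fluorescence intensity read.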

[20] = qHTS assay to identify small molecule antagonists of the sonic hedgehog signaling (Shh) pathway (AID 1259369; calls by dose curve; note: nearly all actives have a fitted effect of over 45% in size)
How it was run: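 Screening used 3T3Gli1-Luc cells at 2,000 per well, compounds delivered in DMSO, and conditioned medium as agonist stimulus; plates incubated 24hr at 37 C and 5% CO2 before a 30min luciferase step.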

Measured: Potency

OCCN1C[C@H](O)[C@@H](O)[C@H](O)[C@H]1CO
inactive: [1] | [2] | [3] | [4] | [5] | [6] | [7] | [8] | [9] | [10] | [11] | [12] | [13] | [14] | [15] | [16] | [17] | [18]

CC(C)c1cccc(O)c1
inactive: [1] | [2] | [3] | [4] | [5] | [7] | [8] | [9] | [10] | [12] | [19] | [13] | [14] | [15] | [16] | [17]

N[C@@H](CS)C(=O)O
inactive: [1] | [20] | [4] | [5] | [9] | [10] | [11] | [12] | [13] | [14] | [15] | [16] | [17]

Nc1cc(N)cc(C(=O)O)c1
inactive: [1] | [2] | [3] | [4] | [5] | [7] | [8] | [9] | [11] | [12] | [13] | [14] | [15] | [16] | [17]

CCCCCCC(=O)OCC
inactive: [1] | [20] | [4] | [7] | [8] | [9] | [10] | [12] | [19] | [13] | [14] | [15] | [16] | [17] | [18]

CCCc1ccccc1O
inactive: [1] | [2] | [3] | [4] | [5] | [7] | [9] | [10] | [12] | [19] | [13] | [14] | [15] | [16] | [17] | [18]

CC(=O)OC(C)(C)C
inactive: [1] | [2] | [3] | [4] | [5] | [7] | [8] | [11] | [12] | [13] | [14] | [15] | [16] | [17]

CC1=CC(C)C(C=O)C(C)C1 (centres undefined)
inactive: [1] | [20] | [4] | [5] | [8] | [9] | [11] | [12] | [14] | [15] | [16] | [17]
